Data taken from PubChem BioAssay (NCI).
The panel holds about 79,000 compounds, 15% with a hit somewhere; the sample as a whole holds those more often. Unmarked numbers belong to inactive results. Activity calls are given as the source filed them. Cut-off read from the data, not from the text of the source: active = growth inhibition above about 70%; inactive = the rest.

Key:
[1] = NCI Yeast Anticancer Drug Screen. Data for the rad50 strain (AID 155);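 note: 0% = growth of vehicle-only cultures of the same strain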; conditions: S. cerevisiae rad50 strain growth inhibition; at 50.0 µM; active compounds read high
Summary of the method: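 A DNA repair-deficient yeast mutant serves as the test organism; compound-induced growth inhibition is calculated against vehicle-treated cells.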

[2] = NCI Yeast Anticancer Drug Screen. Data for the mec2-1 strain (AID 157); conditions: S. cerevisiae mec2-1 strain, at 50.0 µM, active compounds read high
Summary of the method: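 Cells of the genetically defined mec2-1 yeast strain are incubated with test compound. Inhibition of growth is calculated against vehicle-treated controls.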

[3] = NCI Yeast Anticancer Drug Screen. Data for the sgs1 mgt1 strain (AID 161);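 note: 0% = growth of cultures given vehicle only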; conditions: S. cerevisiae sgs1 mgt1 strain, at 50.0 µM, active compounds read high
Summary of the method: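 Mutant yeast exposed to compound; growth scored against vehicle-only wells.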

[4] = NCI Yeast Anticancer Drug Screen. Data for the cln2 rad14 strain (AID 165);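 note: 0% = growth equal to vehicle treated cultures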; conditions: S. cerevisiae cln2 rad14 strain, at 50.0 µM, active compounds read high
Summary of the method: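 The screen exposed genetically defined yeast (cln2 rad14) to test compounds and scored growth inhibition relative to vehicle-treated controls.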

[5] = NCI Yeast Anticancer Drug Screen. Data for the bub3 strain (AID 167); conditions: S. cerevisiae bub3 mutant strain, at 50.0 µM, active compounds read high
Summary of the method: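 Inhibition values come from growth of compound-treated mutant yeast normalised to vehicle-treated controls.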

[6] = NCI Yeast Anticancer Drug Screen. Data for the mlh1 rad18 strain (AID 175); conditions: S. cerevisiae mlh1 rad18 strain growth inhibition; at 50.0 µM; active compounds read high
Summary of the method: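 Compound-treated yeast growth, normalised to vehicle controls. Strain bears defined DNA repair mutations.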

## O=C1NC(=O)C(CCI)N1 (configuration not stated)
[1]
  growth inhibition: 11.2%
[2]
  growth inhibition: 0.15%
[3]
  growth inhibition: 23.1%
[4]
  growth inhibition: 16.9%
[5]
  growth inhibition: -15.2%
[6]
  growth inhibition: -12.7%

## O=C1c2cccc3cccc(c23)C1(O)S(=O)(=O)O (configuration not stated)
[1]
  growth inhibition: 4.6%
[2]
  growth inhibition: -2.1%
[3]
  growth inhibition: 0.85%
[4]
  growth inhibition: -13.8%
[5]
  growth inhibition: 21.5%
[6]
  growth inhibition: 6.95%

## CC12CCCCC1C(C(C)(C)OC(=O)c1ccc([N+](=O)[O-])cc1)CC2 (configuration not stated)
[1]
  growth inhibition: 15%
[2]
  growth inhibition: 8.2%
[3]
  growth inhibition: 17.4%
[4]
  growth inhibition: -8.85%
[5]
  growth inhibition: 12.6%
[6]
  growth inhibition: 21.1%

## N#C/C(=C\c1cccnc1)c1ccc(Br)cc1
[1]
  growth inhibition: 59.4%
[2]
  growth inhibition: 36.4%
[3]
  growth inhibition: 41.8%
[4]
  growth inhibition: 14.3%
[5]
  growth inhibition: 43.5%
[6]
  growth inhibition: 70% (active)

## COc1cc(C(=O)O)c(I)c(OC)c1OC
[1]
  growth inhibition: -10.9%
[2]
  growth inhibition: -5.85%
[3]
  growth inhibition: -6.25%
[4]
  growth inhibition: -4.85%
[5]
  growth inhibition: 3.6%
[6]
  growth inhibition: -9.65%

## CCCCCCCN1C(=O)C(O)(c2ccc(C3(O)C(=O)N(CCCCCCC)c4ccccc43)s2)c2ccccc21 (configuration not stated)
[1]
  growth inhibition: 9.35%
[2]
  growth inhibition: 10.9%
[3]
  growth inhibition: 4.9%
[4]
  growth inhibition: 10.2%
[5]
  growth inhibition: 9.7%
[6]
  growth inhibition: 14.6%

## NC(CC(=O)N/C=N/C(=O)O)C(=O)O (configuration not stated)
[1]
  growth inhibition: -5.85%
[2]
  growth inhibition: 5.45%
[3]
  growth inhibition: -17.2%
[4]
  growth inhibition: 4.4%
[5]
  growth inhibition: 6.45%
[6]
  growth inhibition: -7.75%

## O=c1[nH]c(SCc2ccco2)nc2ccccc12
[1]
  growth inhibition: 0.05%
[2]
  growth inhibition: 12.7%
[3]
  growth inhibition: 6.3%
[4]
  growth inhibition: -23.7%
[5]
  growth inhibition: 1.8%
[6]
  growth inhibition: -1.75%

## N#CCCN(CCC#N)c1ccc(/C=C2\N=C(c3cc([N+](=O)[O-])ccc3Cl)N(NC(=O)CC(=O)Nc3ccccc3Cl)C2=O)cc1
[1]
  growth inhibition: -31%
[2]
  growth inhibition: -28.1%
[3]
  growth inhibition: -13.8%
[4]
  growth inhibition: 2.5%
[5]
  growth inhibition: 1.65%
[6]
  growth inhibition: -18.3%

## O=S(=O)(Nc1ccc(C(F)(F)F)cc1)c1ccc(F)cc1
[1]
  growth inhibition: -5.7%
[2]
  growth inhibition: 7.35%
[3]
  growth inhibition: 26%
[4]
  growth inhibition: 15.9%
[5]
  growth inhibition: -0.95%
[6]
  growth inhibition: 28.1%

## COCCCNC(=O)C1C(=O)N(CCCOC)C(=O)/C1=N\N (configuration not stated)
[1]
  growth inhibition: 5.15%
[2]
  growth inhibition: 21.1%
[3]
  growth inhibition: 12.1%
[4]
  growth inhibition: -9.3%
[5]
  growth inhibition: -2.25%
[6]
  growth inhibition: 17.1%

## CC1CC=C2C=C(Cl)C=CC2(C)C1C (configuration not stated)
[1]
  growth inhibition: 1.8%
[2]
  growth inhibition: 3.55%
[3]
  growth inhibition: -2.85%
[4]
  growth inhibition: -9.2%
[5]
  growth inhibition: 9%
[6]
  growth inhibition: -1.85%

## CCCCCCC(C(=O)O)C(=O)O
[1]
  growth inhibition: -20.8%
[2]
  growth inhibition: -15.4%
[3]
  growth inhibition: 23.6%
[4]
  growth inhibition: 13.2%
[5]
  growth inhibition: 1.15%
[6]
  growth inhibition: -5.6%

## Cc1ccc(NC(=O)Oc2cccc(C(F)(F)F)c2)cc1
[1]
  growth inhibition: -8.55%
[2]
  growth inhibition: 17.4%
[3]
  growth inhibition: 23.1%
[4]
  growth inhibition: -12.7%
[5]
  growth inhibition: 15.4%
[6]
  growth inhibition: 35.6%

## CNC(=O)OCc1c(COC(=O)NC)c(-c2ccc(S(C)(=O)=O)cc2)n(C)c1C
[1]
  growth inhibition: 49%
[2]
  growth inhibition: -3.3%
[3]
  growth inhibition: -16.2%
[4]
  growth inhibition: 5.25%
[5]
  growth inhibition: -10.1%
[6]
  growth inhibition: -42%

## Clc1ccccc1-c1c2ccccc2cc2ccc3ccccc3c12
[1]
  growth inhibition: -6.75%
[2]
  growth inhibition: -11.6%
[3]
  growth inhibition: -3.85%
[4]
  growth inhibition: -39.5%
[5]
  growth inhibition: 18.9%
[6]
  growth inhibition: -12.4%

## CC1(C)CC(=O)C2=C(SC3=C(C2)C(=O)CC(C)(C)S3)S1
[1]
  growth inhibition: -5.75%
[2]
  growth inhibition: -2.5%
[3]
  growth inhibition: 2.8%
[4]
  growth inhibition: -7.25%
[5]
  growth inhibition: -9.85%
[6]
  growth inhibition: -3.3%

## CC(C)Oc1ccc(N2C(=O)C(C)CNC2=S)cc1 (configuration not stated)
[1]
  growth inhibition: -13.9%
[2]
  growth inhibition: -1.9%
[3]
  growth inhibition: -1.3%
[4]
  growth inhibition: 4.9%
[5]
  growth inhibition: 6.4%
[6]
  growth inhibition: -8.55%

## CC(=O)N1CCC23C(=O)CC4C(=CCOC5CC(=O)N(c6ccccc62)C3C54)C1 (configuration not stated)
[1]
  growth inhibition: -19.1%
[2]
  growth inhibition: -23.9%
[3]
  growth inhibition: -4.5%
[4]
  growth inhibition: 8.9%
[5]
  growth inhibition: 3.55%
[6]
  growth inhibition: -4.8%

## COc1ccc2nc3cc(Cl)ccc3c(Nc3ccc(C(O)CCN(C)C)cc3)c2c1 (configuration not stated)
[1]
  growth inhibition: 39.8%
[2]
  growth inhibition: -2.1%
[3]
  growth inhibition: 25.4%
[4]
  growth inhibition: 24.4%
[5]
  growth inhibition: -2.1%
[6]
  growth inhibition: 5.3%

## CN(C)c1cc2c(cc1N(C)C)-c1ccccc1C2
[1]
  growth inhibition: 9.85%
[2]
  growth inhibition: 6.5%
[3]
  growth inhibition: 13.9%
[4]
  growth inhibition: -0.2%
[5]
  growth inhibition: 10.1%
[6]
  growth inhibition: 28.9%

## COc1ccc(CC2c3cc(OC)c(OC)cc3CCN2C(=O)OCc2ccccc2)cc1OC (configuration not stated)
[1]
  growth inhibition: 25.3%
[2]
  growth inhibition: -4.1%
[3]
  growth inhibition: 2.35%
[4]
  growth inhibition: 19.6%
[5]
  growth inhibition: 8.65%
[6]
  growth inhibition: 12.1%

## CC(=O)CC(=O)Nc1ccccc1Cl
[1]
  growth inhibition: 19.4%
[2]
  growth inhibition: -4.6%
[3]
  growth inhibition: 24.2%
[4]
  growth inhibition: -5.75%
[5]
  growth inhibition: -4.9%
[6]
  growth inhibition: 16.4%

## N#Cc1cnn(-c2ccc(Br)cc2)c1N
[1]
  growth inhibition: 11.4%
[2]
  growth inhibition: 0.6%
[3]
  growth inhibition: 3.1%
[4]
  growth inhibition: -33.8%
[5]
  growth inhibition: -7%
[6]
  growth inhibition: 6.3%

## COC(=O)c1nc[nH]c1C(=O)OC
[1]
  growth inhibition: 10.2%
[2]
  growth inhibition: -25.9%
[3]
  growth inhibition: 15.8%
[4]
  growth inhibition: 4%
[5]
  growth inhibition: -0.8%
[6]
  growth inhibition: 12.6%

## Cc1ccc2nnc(C)n2c1
[1]
  growth inhibition: 10.7%
[2]
  growth inhibition: 1.95%
[3]
  growth inhibition: 1.85%
[4]
  growth inhibition: 19.2%
[5]
  growth inhibition: 24.9%
[6]
  growth inhibition: -4.4%

## O=[N+]([O-])c1ccn(O)c(=Nc2ccccc2)c1
[1]
  growth inhibition: 1.7%
[2]
  growth inhibition: 11.2%
[3]
  growth inhibition: 5.45%
[4]
  growth inhibition: -32.5%
[5]
  growth inhibition: -14.9%
[6]
  growth inhibition: 20.4%

## CC(=O)N1CCNC(c2ccccc2)C1(C)C (configuration not stated)
[1]
  growth inhibition: -3.05%
[2]
  growth inhibition: -6.95%
[3]
  growth inhibition: -11.3%
[4]
  growth inhibition: -9.3%
[5]
  growth inhibition: -13.4%
[6]
  growth inhibition: 3.85%

## CCOC(=O)c1c(NCCO)c(-c2ccccc2)c(=O)n2c1[nH]c1ccccc12
[1]
  growth inhibition: 2.1%
[2]
  growth inhibition: 6.6%
[3]
  growth inhibition: 4.8%
[4]
  growth inhibition: -1%
[5]
  growth inhibition: -0.9%
[6]
  growth inhibition: 14.9%

## FC(F)(F)C(F)(F)C(F)(F)c1nc(C(F)(F)C(F)(F)C(F)(F)F)nc(C(F)(F)C(F)(F)C(F)(F)F)n1
[1]
  growth inhibition: 22.1%
[2]
  growth inhibition: -1%
[3]
  growth inhibition: 31.5%
[4]
  growth inhibition: 18.6%
[5]
  growth inhibition: 15.1%
[6]
  growth inhibition: 25.6%

## Nc1cccc(CCc2nc(N)nc(N)c2-c2ccc(Cl)cc2)c1
[1]
  growth inhibition: 0.6%
[2]
  growth inhibition: 21.6%
[3]
  growth inhibition: 13.8%
[4]
  growth inhibition: 3.2%
[5]
  growth inhibition: 8.85%
[6]
  growth inhibition: -14.3%

## CN(CCC1(C)C(=O)CCc2ccccc21)Cc1ccccc1 (configuration not stated)
[1]
  growth inhibition: 12.9%
[2]
  growth inhibition: 21.8%
[3]
  growth inhibition: 22.8%
[4]
  growth inhibition: 30.9%
[5]
  growth inhibition: 14.1%
[6]
  growth inhibition: 17.1%

## O=C(O)COc1ccc2ccccc2c1
[1]
  growth inhibition: -15.4%
[2]
  growth inhibition: 3.55%
[3]
  growth inhibition: -22.9%
[4]
  growth inhibition: -14.8%
[5]
  growth inhibition: 4.15%
[6]
  growth inhibition: 2.1%

## CSC(=N\N=C\c1c(F)cccc1Cl)/N=C/N(C)C
[1]
  growth inhibition: 8.7%
[2]
  growth inhibition: -4.1%
[3]
  growth inhibition: 12.7%
[4]
  growth inhibition: 14.8%
[5]
  growth inhibition: -2.85%
[6]
  growth inhibition: 4%

## Cc1cc2c(C(C)C)c(O)c(O)c(C=Nc3ccc(N=Nc4ccccc4)cc3)c2c(O)c1-c1c(C)cc2c(C(C)C)c(O)c(O)c(C=Nc3ccc(N=Nc4ccccc4)cc3)c2c1O
[1]
  growth inhibition: -4.7%
[2]
  growth inhibition: 0.4%
[3]
  growth inhibition: -6.3%
[4]
  growth inhibition: -21.8%
[5]
  growth inhibition: -3.35%
[6]
  growth inhibition: -4.65%

## CCOC(=O)C(NC(C)=O)C(O)c1ccc(C(C)C)cc1 (configuration not stated)
[1]
  growth inhibition: 10.8%
[2]
  growth inhibition: 4.4%
[3]
  growth inhibition: 8.45%
[4]
  growth inhibition: -33.7%
[5]
  growth inhibition: 14.8%
[6]
  growth inhibition: 14.7%

## CC1Cn2c(nnc2-c2ccccc2O)S1 (configuration not stated)
[1]
  growth inhibition: -14.1%
[2]
  growth inhibition: 0.6%
[3]
  growth inhibition: -3.25%
[4]
  growth inhibition: -2.95%
[5]
  growth inhibition: -15.3%
[6]
  growth inhibition: -12.6%
